Results as given in PubChem BioAssay AID1159580 (chemical genetic matrix, 2015).
Where “and” joins values, the source holds several entries; their conditions need not be identical. Equal values may be shown once. The campaign covered roughly 5,500 compounds. About 2,000 (36%) were called active. Not shown: some 18% with an inconclusive outcome. Rule as the data show it: active = normalized growth mostly below about 0.91 (no sharp cut-off); inconclusive = no clear call, values can overlap the other calls; inactive = mostly above about 0.92. Some of the results follow.

Test: chemical genetic growth profiling, strain panel (AID 1159580);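 also: tested at 20 µM; growth read once vehicle control cultures reached saturation at 30 °C; 1 = growth at the plate median or of vehicle wells; lower values mean less growth of the strain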
Conditions: S. cerevisiae deletion strains, growth OD
[1] = locus YAL013W, strain DEP1, active compounds read low
[2] = locus YBR229C, strain ROT2, active compounds read low
[3] = locus YDL101C, strain DUN1, active compounds read low
[4] = locus YDR150W, strain NUM1, active compounds read low
[5] = locus YEL061C, strain CIN8, active compounds read low
[6] = locus YGR078C, strain PAC10, active compounds read low
[7] = locus YHR030C, strain SLT2, active compounds read low
[8] = locus YHR087W, strain rtc3, active compounds read low
[9] = locus YJR043C, strain POL32, active compounds read low
[10] = locus YJR075W, strain HOC1, active compounds read low
[11] = locus YLR039C, strain RIC1, active compounds read low
[12] = locus YLR058C, strain SHM2 (second series), active compounds read low
[13] = locus YLR085C, strain ARP6, active compounds read low
[14] = locus YLR262C, strain YPT6, active compounds read low
[15] = locus YML094W, strain GIM5, active compounds read low
[16] = locus YMR219W, strain ESC1, active compounds read low
[17] = locus YMR263W, strain SAP30, active compounds read low
[18] = locus YNL153C, strain GIM3, active compounds read low
[19] = locus YNL298W, strain CLA4 (second series), active compounds read low
[20] = locus YNL322C, strain KRE1, active compounds read low
[21] = locus YNR030W, strain Alg12, active compounds read low
[22] = locus YOL006C, strain TOP1, active compounds read low
[23] = locus YPL055C, strain LGE1, active compounds read low
[24] = locus YPL241C, strain CIN2, active compounds read low
[25] = locus YPR135W, strain CTF4, active compounds read low
[26] = locus YHR079C, strain IRE1, active compounds read low
[27] = locus YJL095W, strain BCK1, active compounds read low
[28] = locus YJR066W, strain TOR1, active compounds read low
[29] = locus YLR113W, strain HOG1, active compounds read low
[30] = locus YNL183C, strain NPR1, active compounds read low
[31] = locus YOR231W, strain MKK1, active compounds read low
[32] = locus YPL256C, strain CLN2, active compounds read low

Measured: normalized growth

CC1CN=C(NC2CCCCC2)S1 (stereo not given)
inactive: [1] 0.987 | [2] 1 | [3] 0.977 | locus YDL134C, strain PPH21, active compounds read low 1.01 | [4] 0.947 | [5] 1.01 | [6] 0.998 | [7] 0.997 | [8] 1.02 | locus YJL187C, strain SWE1, active compounds read low 1.01 | [9] 0.982 | [10] 0.998 | [11] 1.05 | [12] 0.988 | [13] 1.02 | [14] 1.04 | [15] 1 | [16] 1.01 | [17] 0.93 | [18] 1.01 | [19] 1.02 | [20] 0.99 | [21] 1 | [22] 1.01 | [23] 0.874 | [24] 1.01 | [25] 1.01

C[N+]1(C)C2CCC1CC(OC(=O)C(CO)c1ccccc1)C2 (stereo not given)
inactive: locus YAL040C, strain CLN3, active compounds read low 1.04 and 1.01 | locus YCL061C, strain MRC1 (second series), active compounds read low 1 | locus YDR363W, strain ESC2, active compounds read low 0.993 | locus YER002W, strain NOP16, active compounds read low 1 and 0.996 | [6] 1.02 | [7] 0.972 | [26] 0.976 | [27] 1 | [28] 0.917 | [10] 1 | [29] 0.989 | locus YNL128W, strain TEP1, active compounds read low 1.01 | [18] 1.01 | locus YNL175C, strain NOP13, active compounds read low 1.01 | [30] 0.929 | locus YNL197C, strain WHI3, active compounds read low 1.02 and 1.01 | locus YNL224C, strain SQS1, active compounds read low 1.01 and 0.997 | [20] 1.03 and 1.02 | locus YOR083W, strain WHI5 (second series), active compounds read low 1.02 | [31] 0.968 | [32] 0.957

COC(=O)C(Cc1c[nH]c2ccccc12)NC(=O)c1c(Cl)cccc1Cl (stereo not given)
inactive: [1] 1 | [2] 0.992 | [3] 0.993 | [4] 0.993 | [5] 1.01 | [6] 0.994 | [7] 0.97 | [8] 0.985 | [9] 1 | [10] 0.994 | [11] 0.996 | [12] 1.01 | [13] 0.981 | [14] 1 | [15] 1 | [16] 1 | [17] 0.994 | locus YMR307W, strain GAS1, active compounds read low 0.915 | [18] 0.993 | [19] 1 | [20] 0.99 | [21] 0.999 | [22] 0.937 | [23] 0.988 | [24] 0.999 | [25] 0.963

CC(C)c1cccc(C(C)C)c1OC(=O)NC(=O)c1c(Cl)cccc1Cl
inactive: locus YAR019C, strain CDC15, active compounds read low 0.98 | locus YBL105C, strain PKC1, active compounds read low 0.984 | locus YBR135W, strain CKS1, active compounds read low 0.983 | locus YBR136W, strain MEC1, active compounds read low 0.989 | locus YBR160W, strain CDC28, active compounds read low 0.985 | locus YDL017W, strain CDC7, active compounds read low 0.985 | locus YDL028C, strain MPS1, active compounds read low 0.989 | [3] 0.971 | locus YDL108W, strain KIN28, active compounds read low 0.985 | locus YDL132W, strain cdc53, active compounds read low 0.985 | locus YDL214C, strain PRR2, active compounds read low 0.974 | locus YDR052C, strain DBF4, active compounds read low 0.978 | locus YDR054C, strain cdc34, active compounds read low 0.977 | locus YDR226W, strain ADK1, active compounds read low 0.975 | locus YDR477W, strain SNF1, active compounds read low 0.982 | locus YER123W, strain YCK3, active compounds read low 0.942 | locus YER133W, strain GLC7, active compounds read low 0.983 | locus YFL009W, strain cdc4, active compounds read low 0.99 | locus YFL029C, strain CAK1, active compounds read low 0.979 | locus YFR003C, strain YPI1, active compounds read low 0.982 | locus YFR019W, strain FAB1, active compounds read low 0.969 | locus YFR028C, strain CDC14, active compounds read low 0.988 | locus YGR040W, strain KSS1, active compounds read low 0.979 | locus YGR052W, strain FMP48, active compounds read low 1.01 | locus YGR092W, strain DBF2, active compounds read low 0.992 | [7] 0.966 | [26] 0.911 | locus YHR082C, strain KSP1, active compounds read low 1.04 | locus YHR205W, strain SCH9, active compounds read low 0.945 | locus YIL147C, strain SLN1, active compounds read low 0.988 | [27] 0.956 | locus YJL128C, strain PBS2, active compounds read low 0.928 | locus YJL157C, strain FAR1, active compounds read low 0.957 | locus YJR016C, strain ILV3, active compounds read low 0.985 | locus YJR066W, strain TOR1 (second series), active compounds read low 0.945 | [28] 1.03 | locus YKL048C, strain ELM1, active compounds read low 0.986 | locus YKL067W, strain YNK1, active compounds read low 0.966 | locus YKL101W, strain HSL1, active compounds read low 0.956 | locus YKL193C, strain SDS22, active compounds read low 0.99 | locus YKL203C, strain TOR2, active compounds read low 1.01 | [29] 0.866 | locus YLR133W, strain CKI1, active compounds read low 0.96 | locus YLR403W, strain SFP1, active compounds read low 0.962 | locus YML070W, strain DAK1, active compounds read low 0.972 | locus YMR001C, strain CDC5, active compounds read low 0.986 | locus YMR205C, strain PFK2 (second series), active compounds read low 0.98 | locus YMR277W, strain FCP1, active compounds read low 0.986 | locus YNL006W, strain LST8, active compounds read low 0.982 | locus YNL020C, strain ARK1, active compounds read low 0.957 | locus YNL161W, strain CBK1, active compounds read low 0.976 | [30] 0.979 | locus YNL207W, strain RIO2, active compounds read low 0.98 | locus YNL222W, strain SSU72, active compounds read low 0.987 | locus YNL307C, strain MCK1 (second series), active compounds read low 0.958 | locus YOL078W, strain AVO1, active compounds read low 0.985 | locus YOL136C, strain PFK27, active compounds read low 0.945 | locus YOR061W, strain CKA2, active compounds read low 0.972 | locus YOR119C, strain RIO1, active compounds read low 1.04 | [31] 0.945 | locus YOR329C, strain SCD5, active compounds read low 0.971 | locus YPL031C, strain PHO85, active compounds read low 0.954 | locus YPL153C, strain RAD53, active compounds read low 0.984 | locus YPL204W, strain HRR25, active compounds read low 0.943 | locus YPL209C, strain IPL1, active compounds read low 0.991 | [32] 0.919 | locus YPR025C, strain CCL1, active compounds read low 0.982 | locus YPR106W, strain ISR1, active compounds read low 0.978 | locus YPR111W, strain DBF20, active compounds read low 0.96 | strain NNK1, active compounds read low 0.962 | strain TSCII, active compounds read low 0.978
